The values below come from the supplement of paper PMC6555819.

The assay has as its system VDR:RXRa (NR concentration 270 nM, RXRa partner concentration 90 nM). In words: PBM binding z-score (relative to random genomic background probes); higher = stronger binding; sequences stand for … in GC…GCGATTGACAGCGTAGAATGAAGG
The procedure:
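Protein-binding microarray (Agilent 4x180K custom design, double-stranded 60-nt probes: 5' GC cap, 34-nt variable region, 24-nt constant primer region; full probe sequence given). Purified or IVT nuclear receptor:RXRα heterodimers (3:1 NR:RXRα, mostly 270:90 nM) or homodimers were incubated for 1 h in PBS with 2% milk and no ligand, then detected with Alexa488 antibodies. Fluorescence from o1-orientation probes (~5 replicates averaged) was converted to z-scores against 500 random hg19 background probes. Variable regions are seed direct-repeat (DR0–DR5) sites, all their single-nucleotide variants and half-site ablations.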
In the case of ATACGTAGGTTATCGGGTCATTCAGTTTGCGCAT, the PBM binding z-score is 5.06.
On to TAGCCTAGGTCAGATCGGGCCAGTCTACGCTATA, for which the PBM binding z-score was 0.668.
For CGTCCAAGGTCAGCAGGTGAGTGAAAGCGACGTG the value was 2.67; for CCTCGGAGGACAACCGGAGGTCAGAGCTGCCAGA, 1.9; for CGAACTAGGTCAGAACAGGACAGTTAAGGATGAT, 1.02.
CGATCTAGGTCAAAGGACAGTGAAAGGCGACGTA had a PBM binding z-score of 1.15.
For CCGAGTAGGTTACGAGGGGGCATTCTGTGCGAAT the value was 4.89.
In turn, AGCGAAAGGTCGAAGGTGAGTATACCCACCCGAA came in with a PBM binding z-score of 2.8.
As for CGTCAAAGCTCAACTAAGGTAACGTAAAGCACGC, the PBM binding z-score worked out at 0.0405.
With CCTACAGGGCCAAAGGTCATTGATTCCAATGCTC, the PBM binding z-score was determined as 5.03.
The sequence CGTCAAAGTTCAAGGCAACGTAACAGAAAGCAGC returned a PBM binding z-score of 3.3.
Regarding AATACAGGGTCACTAGGTCAGAGTAGGTACGAAT, the PBM binding z-score came to 5.25.
The figure for CGTCCAAGGTCACCAGGTCAGTGAAAGCGACGTG is 5.3; for CGTCCAAGGTCATGGGAGGTCAGTGAAGACAGAT it is 7.07; for CCGAGTTGGTTACGAGGGGGCATTCAGTGCGAAT it is 4.32.
For CGAACTAGGTCAAAGAACAGTGAAAGGCGACGTA the value was 0.943.
CCTACTGGGCCAAAGGTCTTTGATTCCAATGCTC: the PBM binding z-score is -0.283.
With AGTCAAAGTTCACTAGGCAACGTAAGATTCAGCT, the PBM binding z-score stood at 3.13.
Sequence CTCGAAAGGTCGGTTGAGGTGACTATACGGATAA returned a PBM binding z-score of 2.77.
Take TCGAGTAGGTTACGGGGGCATTCAGGGATGAAGA: the PBM binding z-score stood at 4.
For CGTCAAAGTTCAAGGTAAAGTAACAGAAAGCAGC the value was 3.4; for CCTACTGGGCCAAAGGTCAGTGATTCCAATGCTC, 2.88.
Sequence ATATGTAGGTTACATCCGGGTCTTTCAGGCTATG showed a PBM binding z-score of 1.06.
AATACAGGGTGATCGTAGGCCAGAGTACGCACAG gave a PBM binding z-score of 0.0765.
In turn, CTATGTAGGTTAAGGGGGCCATTCAGTTTGAAAG came in with a PBM binding z-score of 4.74.
The figure for TCTCGGAGGACACGAAGGTCAAAGCTTTCCAGAG is 3.87.
As to CAAACTAGGTCAAAGGTCAACGTCGAGCCAACCA, the PBM binding z-score came to 6.69.
Regarding TTACCAAGGTGAAAGGTCATTGATGCACGCCTTG, the PBM binding z-score is 5.41.
Regarding CGAACTAGGTCAAAGGACCGTGAAAGGCGACGTA, the PBM binding z-score turned out to be 1.03.
For ATATGCAGGTTAGGGTCATTCAGAAAGTAGGGAA, the PBM binding z-score was 4.26.
Sequence CCGAGTAGGTTACGAGGGGGCCTTCAGTGCGAAT came in with a PBM binding z-score of 1.73.
On to CAAACTAGGTCACGAGGTCAAAGTCCGCTTCCCG, for which the PBM binding z-score came to 6.42.
TTACCAAGGTAAAAGGTCGTTGATGCACGCCTTG displayed a PBM binding z-score of 2.6.
For CCTTACGGGTCAAGGTTATATCACGGGTGGTACG, the PBM binding z-score was found to be 3.49.
For the sequence TAGCATAGGTCATGCGGGCCAGTATAGTGTCGGC, the PBM binding z-score worked out at 4.32.
In turn, GCTGCTAGGTCATGTTGGTCAGCTAACGGGTACG displayed a PBM binding z-score of 2.15.
The figure for CTCGAAAGGTGGTGCTCAGGTGAGTATACCAAAC is -0.508.
In the case of ACAGACAGGTGAGTGAAGGTCACTCAGCTGGACG, the PBM binding z-score was 2.73.
CTATGTAGGATAAGGGGGTCATTCAGTTTGAAAG gave a PBM binding z-score of 6.5.
For ACTAGCAGGCCAAGAGTCACTCAAGATTAGTCCG, the PBM binding z-score was -0.367.
